Test results as given in PubChem BioAssay (NCATS).
Values without a mark were called inactive. Results filed as inconclusive are left out. Activity calls are given as the source filed them. Unless noted, calls come from the whole dose curve; as a rule, active = well fitted curve in either direction with a large enough effect (not every such curve was filed as active); inconclusive = small, poorly fitted or top-dose-only effect, or another doubt; inactive = flat fitted curve, though single readings scatter.

Assays:
[1] = target: Lysosomal acid glucosylceramidase (Homo sapiens) (UniProt P04062); test: Glucocerebrosidase-p2 (AID 348; in the data active = potency below about 10 µM; note: potency is the fitted concentration of half-maximal effect); conditions: purified GBA, blue fluorogenic substrate, 40 min
Method in brief: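 Normal human glucocerebrosidase (0.2 nM) with blue fluorogenic substrate (80 uM final) in citrate/phosphate pH 5.9 with 10mM sodium taurocholate, 0.01% tween-20; 40 min RT, NaOH/glycine stop; fluorescence Ex 365/Em 440; AC50 from a titration from 0.6 nM upwards.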

[2] = AP1 Signaling Pathway (AID 357); conditions: ME-180 AP-1-bla reporter, EGF-induced, beta-lactamase ratio, 5 h; at 7.69 µM (top of the series) unless noted; note: % is set by controls: 0 for no effect and ±100 for the full control effect
Method in brief: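 ME-180 cells with beta-lactamase reporter under AP-1 response element, stimulated with EC50 EGF; compounds tested in titration series, 5 h at 37 °C. CCF4 substrate added 2.5 h at room temperature; 460/530 nm emission ratio gave %activity and AC50.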

[3] = target: Cytochrome P450 1A2 (Homo sapiens) (UniProt P05177); test: p450-cyp1a2 (AID 410; calls by dose curve; note: potency is the fitted concentration of half-maximal effect;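 for activity change, negative = inhibition: -100% = full effect of reference inhibitor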); conditions: recombinant CYP1A2, luciferin-ME demethylation, luminescence; series mostly up to 11.4 µM
Method in brief: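 20nM CYP1A2, 100uM Luciferin-ME (=Km), 100mM KPO4; cpd 10 min RT; +NADPH regen, 60 min RT; stop/detect 20 min; luminescence. Normalized to furafylline 57 uM = full inhibition.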

[4] = NFAT Signaling Pathway (AID 444); conditions: Jurkat NFAT-bla M1, carbachol, beta-lactamase ratio, 5 h; at 7.69 µM (top of the series) unless noted;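 note: carbachol stimulus at about its EC50 of 1 µM final; % is set by controls: 0 for no effect and ±100 for the full control effect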
Method in brief: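 Jurkat cells carrying an NFAT-driven β-lactamase reporter and co-transfected muscarinic M1 receptor were treated with compound plus carbachol (1 uM final, an EC50 level) for 5 h at 37 °C. CCF4 loading followed for 1 h at RT; 460/530 nm ratio gave %activity.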

[5] = Stat Signaling Pathway (AID 446); conditions: ME-180 SIE beta-lactamase reporter, IL-6 stimulated, 5 h; at 7.69 µM (top of the series) unless noted;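 note: ME-180 cervical cancer cells given 40 pM IL-6 alongside compound; SIE-controlled beta-lactamase reporter measured as 460/530 nm FRET emission ratio; % is set by controls: 0 for no effect and ±100 for the full control effect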
Method in brief: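 Emission at 460 and 530 nm (excitation 405 nm) reports SIE-controlled beta-lactamase in ME-180 cells. Cells received compound with 40 pM IL-6 for 5 hrs at 37 C; data scaled between 300 pM IL-6 and 125 nM JAK-inhibitor controls.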

[6] = target: Glucocorticoid receptor (Homo sapiens) (UniProt P04150); test: GR-GFP Redistribution (AID 450;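 active = compounds whose dose series gives a full or clear partial fitted curve of increased nuclear translocation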; note: potency is the fitted concentration of half-maximal effect); conditions: U2OS GR-GFP nuclear translocation, laser cytometry, 2 h
[7] = target: Glucocorticoid receptor (Homo sapiens) (UniProt P04150); test: GR-EFC Redistribution (AID 451; calls by dose curve; note: potency is the fitted concentration of half-maximal effect); conditions: CHO-K1 GR-EFC translocation, beta-gal luminescence, 2 h
Method in brief: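 CHO-K1 cells stably expressing nuclear-localized β-gal enzyme acceptor and GR fused C-terminally to the enzyme donor fragment; ligand-driven nuclear translocation restores β-gal by complementation. Compounds titrated up to 46 uM final, 2 h at 37 °C; luminescence read.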

[8] = target: 3',5'-cyclic-AMP phosphodiesterase 4B (Homo sapiens) (UniProt Q07343); test: qHTS Assay for Inhibitors of PDE-IV (AID 607; active = well fitted activation curve with a large enough effect in the main read-out, with a control signal flat, not every such curve was filed as active; note: % of control where 0% means no effect); conditions: HEK293 ACTOne CNG channel cells, membrane potential fluorescence; series mostly up to 22.9 µM
Method in brief: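 The readout is membrane depolarisation from a cAMP-sensing CNG channel, detected with a potential dye at ex 535/em 590. Cells were HEK293-derived (endogenous PDE-IV) at 1000 cells/well, titrated up to 22.9 uM final.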

[9] = target: Cytochrome P450 2D6 (Homo sapiens) (UniProt P10635); test: qHTS Assay for Inhibitors and Substrates of Cytochrome P450 2D6 (AID 891; active = well fitted curve in the direction sought with a large enough effect; an effect the other way counts as inactive or inconclusive;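 note: luciferin methyl ether substrate demethylated by CYP2D6 with NADPH regeneration; % is set by controls: 0 for no effect and ±100 for the full control effect; nearly all actives have a fitted effect of over 60% in size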); conditions: recombinant CYP2D6, luciferin-ME EGE luminescence; series mostly up to 11.4 µM
Method in brief: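 Luminescent read-out of luciferin formed by 5 nM human CYP2D6 demethylating 30 uM Luciferin-ME EGE (Km level) over 60 min at room temperature after NADPH regeneration addition. Data normalized to full inhibition by 1.43 uM quinidine.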

[10] = target: Cytochrome P450 2C19 (Homo sapiens) (UniProt P33261); test: qHTS Assay for Inhibitors and Substrates of Cytochrome P450 2C19 (AID 899; active = well fitted curve in the direction sought with a large enough effect; an effect the other way counts as inactive or inconclusive; note: nearly all actives have a fitted effect of over 60% in size; note: potency is the fitted concentration of half-maximal effect; for activity, negative = inhibition: % is set by controls: 0 for no effect and ±100 for the full control effect); conditions: recombinant CYP2C19, luciferin-H EGE luminescence; series mostly up to 11.4 µM
Method in brief: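 NADPH-dependent conversion of Luciferin-H EGE (10uM, at KM) by 5nM enzyme in 50mM KPO4, 60 min at 37C following 10 min compound preincubation. Stopped with luciferin detection buffer; luminescence read after 20 min.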

[11] = target: Cytochrome P450 2C9 (Homo sapiens) (UniProt P11712); test: qHTS Assay for Inhibitors and Substrates of Cytochrome P450 2C9 (AID 883; active = well fitted curve in the direction sought with a large enough effect; an effect the other way counts as inactive or inconclusive; note: nearly all actives have a fitted effect of over 60% in size; note: potency is the fitted concentration of half-maximal effect); conditions: recombinant CYP2C9, luciferin-H luminescence, 60 min; series mostly up to 11.4 µM
Method in brief: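 A luminogenic readout tracked human CYP2C9 (10nM) converting deoxyluciferin (100uM, at KM) in 25mM KPO4 during 60 min at 37C with regenerated NADPH. Values normalized to 57uM sulphaphenazole as complete inhibition.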

[12] = target: Cytochrome P450 3A4 (Homo sapiens) (UniProt P08684); test: qHTS Assay for Inhibitors and Substrates of Cytochrome P450 3A4 (AID 884; active = well fitted curve in the direction sought with a large enough effect; an effect the other way counts as inactive or inconclusive; note: potency is the fitted concentration of half-maximal effect; nearly all actives have a fitted effect of over 50% in size); conditions: recombinant CYP3A4, Luciferin-PPXE luminescence; series mostly up to 57.1 µM
Method in brief: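 Luminescent readout of luciferin produced by CYP3A4 (20 nM) dealkylation of Luciferin-PPXE, 25 uM (its KM). NADPH-driven reaction ran 60 min at RT after 10 min compound preincubation; data scaled to 57 uM ketoconazole as 100% inhibition.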

[13] = target: Cytochrome P450 3A4 (Homo sapiens) (UniProt P08684); test: qHTS Assay for Activators of Cytochrome P450 3A4 (AID 885; active = well fitted curve in the direction sought with a large enough effect; an effect the other way counts as inactive or inconclusive; note: nearly all actives have a fitted effect of over 65% in size); conditions: recombinant CYP3A4, Luciferin-PPXE luminescence, 60 min; series mostly up to 11.4 µM
Method in brief: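 Activators are scored by enhanced luminescence from CYP3A4 conversion of luciferin-PPXE (25uM, equal to KM) to luciferin, after 60 min at RT with an NADPH-regenerating system.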

[14] = qHTS Assay for Identification of Small Molecule Agonists for Hypoxia Response Element Signaling Pathway (AID 914; active = well fitted activation curve with a large enough effect in the signal ratio, with a control signal flat, not every such curve was filed as active; the % refers to the signal ratio; note: % of control where 0% means no effect); conditions: ME-180 HRE-bla reporter, beta-lactamase ratio, CoCl2, 17 h; activation: active compounds read high
Method in brief: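 ME-180 cells carrying an HRE-driven beta-lactamase reporter were treated with compounds in a titration series plus an EC50 level of CoCl2 for 17 h at 37 degrees Celsius; CCF4 readout as the 460nm/530nm ratio gave AC50 values.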

Sequence of Glucocorticoid receptor (Homo sapiens) (P04150 whole entry, looked up, the tested form may be a part): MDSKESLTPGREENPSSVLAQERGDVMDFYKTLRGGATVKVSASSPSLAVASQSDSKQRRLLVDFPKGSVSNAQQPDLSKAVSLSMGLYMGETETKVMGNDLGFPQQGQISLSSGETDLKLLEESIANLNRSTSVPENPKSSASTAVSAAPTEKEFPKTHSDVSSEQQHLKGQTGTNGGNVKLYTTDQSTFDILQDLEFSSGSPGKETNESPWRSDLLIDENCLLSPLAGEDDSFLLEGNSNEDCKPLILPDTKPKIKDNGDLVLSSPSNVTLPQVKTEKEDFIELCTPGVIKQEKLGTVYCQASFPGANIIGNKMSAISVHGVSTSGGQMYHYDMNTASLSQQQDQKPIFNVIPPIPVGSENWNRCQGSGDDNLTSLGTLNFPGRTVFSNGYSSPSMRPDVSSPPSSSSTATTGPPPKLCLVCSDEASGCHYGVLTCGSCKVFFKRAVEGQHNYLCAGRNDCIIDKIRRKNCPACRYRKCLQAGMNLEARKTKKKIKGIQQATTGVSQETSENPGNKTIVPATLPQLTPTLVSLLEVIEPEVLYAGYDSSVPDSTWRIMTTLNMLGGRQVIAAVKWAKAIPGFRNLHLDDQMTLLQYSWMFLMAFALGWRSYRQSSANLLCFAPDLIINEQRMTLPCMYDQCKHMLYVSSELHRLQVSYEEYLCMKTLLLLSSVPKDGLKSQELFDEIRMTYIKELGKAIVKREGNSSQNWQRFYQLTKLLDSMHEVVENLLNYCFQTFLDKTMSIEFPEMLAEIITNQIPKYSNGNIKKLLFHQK
Sequence of Lysosomal acid glucosylceramidase (Homo sapiens) (P04062 whole entry, looked up): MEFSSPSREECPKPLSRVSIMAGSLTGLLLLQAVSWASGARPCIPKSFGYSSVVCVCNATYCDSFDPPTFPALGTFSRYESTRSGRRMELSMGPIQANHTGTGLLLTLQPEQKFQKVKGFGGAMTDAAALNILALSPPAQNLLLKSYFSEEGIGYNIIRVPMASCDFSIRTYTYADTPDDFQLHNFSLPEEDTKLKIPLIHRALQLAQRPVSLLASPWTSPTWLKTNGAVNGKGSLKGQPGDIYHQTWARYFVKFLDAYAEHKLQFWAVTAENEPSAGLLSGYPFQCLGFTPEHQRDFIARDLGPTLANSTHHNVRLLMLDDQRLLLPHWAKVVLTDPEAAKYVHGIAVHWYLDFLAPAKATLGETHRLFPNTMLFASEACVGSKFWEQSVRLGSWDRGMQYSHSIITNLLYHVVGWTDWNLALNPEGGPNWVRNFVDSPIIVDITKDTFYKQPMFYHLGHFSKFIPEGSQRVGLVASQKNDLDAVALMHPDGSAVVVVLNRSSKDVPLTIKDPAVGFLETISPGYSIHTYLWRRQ
Sequence of Cytochrome P450 2C9 (Homo sapiens) (P11712 whole entry, looked up): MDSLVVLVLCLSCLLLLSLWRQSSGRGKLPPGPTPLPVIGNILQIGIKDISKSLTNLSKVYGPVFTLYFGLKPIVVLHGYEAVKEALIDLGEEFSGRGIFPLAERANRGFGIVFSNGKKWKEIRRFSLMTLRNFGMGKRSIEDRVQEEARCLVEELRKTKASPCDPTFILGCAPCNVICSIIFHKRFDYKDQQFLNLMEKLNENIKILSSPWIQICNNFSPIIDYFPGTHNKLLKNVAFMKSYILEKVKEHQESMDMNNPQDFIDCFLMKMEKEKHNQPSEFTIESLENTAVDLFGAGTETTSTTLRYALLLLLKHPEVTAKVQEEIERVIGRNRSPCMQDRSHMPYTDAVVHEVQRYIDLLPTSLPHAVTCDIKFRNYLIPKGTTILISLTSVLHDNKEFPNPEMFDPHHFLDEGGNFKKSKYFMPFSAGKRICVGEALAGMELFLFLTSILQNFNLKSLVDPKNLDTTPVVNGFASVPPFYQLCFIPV
Sequence of Cytochrome P450 3A4 (Homo sapiens) (P08684 whole entry, looked up): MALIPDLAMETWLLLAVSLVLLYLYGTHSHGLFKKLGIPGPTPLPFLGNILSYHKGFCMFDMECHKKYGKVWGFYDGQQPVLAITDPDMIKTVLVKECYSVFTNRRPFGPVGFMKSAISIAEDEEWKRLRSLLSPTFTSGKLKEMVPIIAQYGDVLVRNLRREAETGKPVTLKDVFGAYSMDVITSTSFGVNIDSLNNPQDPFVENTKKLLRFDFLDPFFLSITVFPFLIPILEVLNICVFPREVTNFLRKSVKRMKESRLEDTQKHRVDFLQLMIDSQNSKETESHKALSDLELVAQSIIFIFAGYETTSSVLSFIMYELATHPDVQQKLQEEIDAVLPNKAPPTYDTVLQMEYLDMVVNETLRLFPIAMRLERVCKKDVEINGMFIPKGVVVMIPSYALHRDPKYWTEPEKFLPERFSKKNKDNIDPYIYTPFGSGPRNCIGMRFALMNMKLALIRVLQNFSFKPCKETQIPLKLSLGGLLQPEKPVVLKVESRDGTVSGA
Sequence of Cytochrome P450 1A2 (Homo sapiens) (P05177 whole entry, looked up): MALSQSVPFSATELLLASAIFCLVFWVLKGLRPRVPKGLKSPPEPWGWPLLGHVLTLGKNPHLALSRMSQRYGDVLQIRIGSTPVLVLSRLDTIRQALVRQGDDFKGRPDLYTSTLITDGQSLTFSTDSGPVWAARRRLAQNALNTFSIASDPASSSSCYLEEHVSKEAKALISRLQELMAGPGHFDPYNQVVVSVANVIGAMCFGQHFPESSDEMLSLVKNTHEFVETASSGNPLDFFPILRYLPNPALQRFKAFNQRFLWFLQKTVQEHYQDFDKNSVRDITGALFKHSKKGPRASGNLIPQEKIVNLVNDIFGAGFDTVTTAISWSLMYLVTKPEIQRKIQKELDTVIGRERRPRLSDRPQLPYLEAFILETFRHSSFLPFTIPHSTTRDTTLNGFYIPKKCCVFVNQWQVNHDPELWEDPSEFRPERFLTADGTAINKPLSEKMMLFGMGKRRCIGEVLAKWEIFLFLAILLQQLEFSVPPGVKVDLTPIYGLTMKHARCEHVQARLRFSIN
Sequence of 3',5'-cyclic-AMP phosphodiesterase 4B (Homo sapiens) (Q07343 whole entry, looked up): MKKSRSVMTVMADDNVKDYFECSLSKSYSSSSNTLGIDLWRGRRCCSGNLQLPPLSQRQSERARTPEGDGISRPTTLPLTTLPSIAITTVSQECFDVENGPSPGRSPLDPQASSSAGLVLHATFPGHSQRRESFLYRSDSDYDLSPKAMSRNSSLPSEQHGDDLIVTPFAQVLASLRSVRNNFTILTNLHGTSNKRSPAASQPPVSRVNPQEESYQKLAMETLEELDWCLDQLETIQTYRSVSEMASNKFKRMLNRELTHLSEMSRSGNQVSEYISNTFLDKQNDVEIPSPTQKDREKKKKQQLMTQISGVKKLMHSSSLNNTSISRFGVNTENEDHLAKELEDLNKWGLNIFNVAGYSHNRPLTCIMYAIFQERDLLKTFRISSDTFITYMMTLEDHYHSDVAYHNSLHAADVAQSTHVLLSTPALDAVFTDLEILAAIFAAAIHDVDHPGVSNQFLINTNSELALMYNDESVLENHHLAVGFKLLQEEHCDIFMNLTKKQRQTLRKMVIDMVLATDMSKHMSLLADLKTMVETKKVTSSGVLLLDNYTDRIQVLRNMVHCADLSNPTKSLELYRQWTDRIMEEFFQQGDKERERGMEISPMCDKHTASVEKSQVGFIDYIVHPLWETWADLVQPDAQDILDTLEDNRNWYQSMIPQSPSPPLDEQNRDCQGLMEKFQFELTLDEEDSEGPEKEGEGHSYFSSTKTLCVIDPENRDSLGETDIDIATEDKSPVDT
Sequence of Cytochrome P450 2D6 (Homo sapiens) (P10635 whole entry, looked up): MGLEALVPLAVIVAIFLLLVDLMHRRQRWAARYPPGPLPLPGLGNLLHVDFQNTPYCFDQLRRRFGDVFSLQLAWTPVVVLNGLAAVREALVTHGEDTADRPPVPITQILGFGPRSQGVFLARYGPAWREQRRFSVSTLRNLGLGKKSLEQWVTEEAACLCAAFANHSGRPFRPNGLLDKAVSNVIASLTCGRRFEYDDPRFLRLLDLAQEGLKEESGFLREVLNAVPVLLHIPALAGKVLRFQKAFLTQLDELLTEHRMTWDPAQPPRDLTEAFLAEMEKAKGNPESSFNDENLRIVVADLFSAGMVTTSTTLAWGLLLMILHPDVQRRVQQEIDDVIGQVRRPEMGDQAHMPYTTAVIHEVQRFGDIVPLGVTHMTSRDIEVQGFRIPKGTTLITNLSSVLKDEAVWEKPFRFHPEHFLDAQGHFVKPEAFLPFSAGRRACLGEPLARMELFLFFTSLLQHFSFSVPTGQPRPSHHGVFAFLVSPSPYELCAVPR
Sequence of Cytochrome P450 2C19 (Homo sapiens) (P33261 whole entry, looked up): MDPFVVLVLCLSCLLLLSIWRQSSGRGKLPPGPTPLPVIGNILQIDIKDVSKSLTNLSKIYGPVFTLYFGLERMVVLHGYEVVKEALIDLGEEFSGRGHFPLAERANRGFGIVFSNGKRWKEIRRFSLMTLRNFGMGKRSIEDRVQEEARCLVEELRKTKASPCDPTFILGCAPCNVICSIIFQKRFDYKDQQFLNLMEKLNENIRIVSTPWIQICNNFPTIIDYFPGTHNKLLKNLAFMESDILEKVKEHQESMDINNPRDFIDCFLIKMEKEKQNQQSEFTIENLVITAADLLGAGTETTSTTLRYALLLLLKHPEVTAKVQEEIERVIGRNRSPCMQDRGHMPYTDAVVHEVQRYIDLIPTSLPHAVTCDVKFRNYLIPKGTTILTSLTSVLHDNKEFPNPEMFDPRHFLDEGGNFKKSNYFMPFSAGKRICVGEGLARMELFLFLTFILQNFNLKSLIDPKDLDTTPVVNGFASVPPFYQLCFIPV

SMILES	Potency [1] [µM]	activity change, negative = inhibition [2] [%]	activity change, negative = inhibition [3]	activity change, negative = inhibition [4] [%]	activity, negative = inhibition [5] [%]	Potency [6] [µM]	Potency [7] [µM]	Potency [8]	Potency [9]	Potency [10]	Potency [11]	Potency [3]	Potency [12]	Potency [13]	activation [14] [%]
CC[C@@]1([N+](=O)[O-])C[C@H]2C=C[C@@H]1C2	> 11.4	9.4	-12.9% [at 2.29 µM]	4.68	3.53	> 46	> 9.22	inactive	inactive	inactive	–	–	–	–	–
O=C1C(=O)c2ccccc2C(O)=C1C(CCc1ccccc1)C1=C(O)c2ccccc2C(=O)C1=O	> 11.4	-6.25	-21.3% [at 2.29 µM]	6.66	-1.13	> 46	> 9.22	inactive	–	–	3.16 µM (active)	–	–	–	–
O=C(O)c1cccc(CN2CCCCC2)c1	> 11.4	9.32	–	-15.5	3.88	> 46	> 9.22	inactive	–	–	inactive	inactive	–	–	–
Cc1ccc(S(=O)(=O)Nc2cc(=O)[nH]c3c2CCC3)cc1	> 11.4	6.25	–	9.14	-3.68	> 46	> 9.22	inactive	–	0.631 µM (active)	–	3.98 µM (active)	3.16 µM (active)	inactive	2.61
C=C1CCO[C@@]2([C@H](O)[C@@](C)(O)CO)NC(=O)[C@]1(O)NC2=O	> 11.4	5.8	-4% [at 2.29 µM]	-4.59	2.56	> 46	> 9.22	inactive	–	inactive	–	–	–	–	–
Cn1c(=O)c2[nH]c(CSCc3ccccc3)nc2n(C)c1=O	> 11.4	12.7	-15.4% [at 2.29 µM]	8.43	4.21	> 46	> 9.22	inactive	–	inactive	–	–	–	–	–
O=C(O)CC1(C(=O)O)CCCCC1	> 11.4	-1.19	5.1% [at 2.29 µM]	7.95	1.85	> 46	> 9.22	inactive	inactive	inactive	–	–	–	–	–
CN(CCO)Cc1ncccc1O	> 11.4	-2.61	-10% [at 2.29 µM]	14.9	12.9	> 46	> 9.22	inactive	–	–	–	–	–	–	–
CN(C)c1ccc(N=Nc2cccc3ccoc23)cc1	> 11.4	1.15	–	-18.9	4.35	> 46	> 9.22	inactive	–	–	–	0.251 µM (active)	–	inactive	–
Nc1nc(-c2cccs2)cs1	> 11.4	1.24	-30.1% [at 2.29 µM]	6.96	5.4	> 46	> 9.22	inactive	–	–	–	–	–	inactive	–
Nc1c(S(=O)(=O)O)cc(Nc2cccc(S(N)(=O)=O)c2)c2c1C(=O)c1ccccc1C2=O	> 11.4	26	–	-26.6	2.62	> 46	> 9.22	inactive	–	–	3.16 µM (active)	3.98 µM (active)	–	inactive	–
O=C1c2ccccc2C(=O)c2c1ccc(C(=O)O)c2-c1ccc2ccccc2c1	> 11.4	1.13	–	16.7	-16.8	> 46	> 9.22	inactive	–	2.51 µM (active)	1.58 µM (active)	1.26 µM (active)	–	–	–
CC(C)N(CC(=O)O)CC(=O)O	> 11.4	11.5	–	4.66	10.4	> 46	> 9.22	inactive	–	–	–	inactive	–	–	–
O=C1c2ccccc2C(=O)c2c(NC3CCCCC3)ccc(Nc3ccc(S(=O)(=O)O)cc3)c21	> 11.4	-7.28	–	-27.6	-10.9	> 46	> 9.22	inactive	–	3.98 µM (active)	–	1.26 µM (active)	–	–	–
CC(C)CNC(=O)O	> 11.4	8.49	–	0.858	3.89	> 46	> 9.22	inactive	inactive	inactive	–	inactive	–	–	–
